# KB-3-1 tox = qHTS assay for MDR1-selective chemotherapeutics: Primary screen using the parental adenocarcinoma cell KB-3-1; AID 1347075, 2019; 1.4% of 400,000 active; Potency, µM (doses to about 46.1 µM), most hits filed as cytotoxic; KB-3-1 viability, CellTiter-Glo ATP luminescence, 72 h; also: potency is read from the fitted curve at half-maximal effect; % is scaled to controls: 0 for no effect and ±100 for the full control effect; nearly all actives have a fitted effect of over 60% in size
#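 Parental KB-3-1 adenocarcinoma cells in phenol-red-free DMEM with 10% FBS were pin-treated with compounds at several concentrations, incubated 72 h at 37 °C, and viability read by CellTiter-Glo luminescence; concentration-effect curves were fitted after normalization.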
# MCF10A rereplic = A quantitative high throughput screen for small molecules that induce DNA re-replication in MCF 10a normal breast cells; MCF 10A DNA re-replication, Hoechst nuclear intensity, 48 h; Potency, µM (top dose mostly 46.1 µM), for inactives: top-dose activity, positive = re-replication, most hits filed as activators; 2.9% of 350,000 active; AID 624296, 2012; also: potency is read from the fitted curve at half-maximal effect; % of control where 0% means no effect; nearly all actives have a fitted effect of over 50% in size
# KB-V1 cytotox = qHTS assay for MDR1-selective chemotherapeutics: Primary screen using the drug-selected MDR subline cells KB-V1 | KB-V1 MDR cells viability, CellTiter-Glo, 72 h | Potency, µM (top dose mostly 46.1 µM), hits mostly cytotoxic | 3.4% of 400,000 active | AID 1347076, 2019; also: potency is read from the fitted curve at half-maximal effect; % is scaled to controls: 0 for no effect and ±100 for the full control effect; nearly all actives have a fitted effect of over 60% in size
#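 qHTS viability screen in drug-selected KB-V1 MDR cells: 72 h compound treatment at 37 degrees C, ATP luminescence end point.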
# SW480 rerep = A quantitative high throughput screen for small molecules that induce DNA re-replication in SW480 colon adenocarcinoma cells | SW480 DNA re-replication, Hoechst DNA content imaging, 48 h | Potency, µM (highest dose often 46.1 µM), without a hit: top-dose re-replication activation, hits mostly activators | 1.8% of 340,000 active; also: potency is read from the fitted curve at half-maximal effect; % of control where 0% means no effect; nearly all actives have a fitted effect of over 55% in size
#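 250 cells/well; 23 nL cpd via pin tool; 48 hr, 37 C, 5% CO2; Hoechst 40 min; imager read of total nuclear intensity, ex 405/em 500-530 nm.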
# DRD3 antagonist = qHTS of D3 Dopamine Receptor Antagonist: qHTS; D3R cells, DiscoveRx beta-arrestin luminescence, antagonist mode; active compounds read low; max response, negative = inhibition, %; 2.5% of 360,000 active; in the data active = max response below about -50%; inconclusive = no clear call, values can overlap the other calls; also: % is scaled to controls: 0 for no effect and ±100 for the full control effect
# Target sequence (P35462 whole entry, looked up): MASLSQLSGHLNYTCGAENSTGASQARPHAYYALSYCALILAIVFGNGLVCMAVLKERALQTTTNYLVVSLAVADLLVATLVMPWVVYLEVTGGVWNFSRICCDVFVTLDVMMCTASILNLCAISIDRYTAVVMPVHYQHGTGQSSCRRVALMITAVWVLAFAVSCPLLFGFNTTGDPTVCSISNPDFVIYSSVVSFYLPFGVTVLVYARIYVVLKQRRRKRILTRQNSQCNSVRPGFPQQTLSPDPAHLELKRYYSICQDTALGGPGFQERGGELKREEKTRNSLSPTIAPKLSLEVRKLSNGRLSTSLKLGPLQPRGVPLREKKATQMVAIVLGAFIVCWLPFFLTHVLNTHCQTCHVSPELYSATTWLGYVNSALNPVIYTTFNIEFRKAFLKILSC
#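 Cells expressing the human receptor were seeded at 1500 cells/well, incubated overnight at 37 degrees C in 5% CO2, then exposed to library compounds with dopamine controls for 90 minutes at 37 degrees C before luminescent detection.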
# D3 ag = qHTS of D3 Dopamine Receptor Agonist: qHTS; max activation, %; 0.58% of 410,000 active; D3R DiscoveRx beta-arrestin cells, luminescence, 90 min; in the data active = max activation above about 30%; also: 0% is about no effect
#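 Cells at 1500/well, incubated overnight, then treated with pinned compounds (dopamine as control) for 90 min at 37 degrees C. DiscoveRx reagent added for 30 - 60 minutes at room temperature; luminescence read.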
# An asterisk follows results filed as active; i = inactive; ? = inconclusive; nt = no result given; [ ] = another dose, or the depositor's remark. Compounds with a hit are over-represented: about 8.9% of the library has one in this group of screens. Unless noted, calls follow the shape of the dose curve; as a rule, active = well fitted curve in the direction sought with a large enough effect; inconclusive = small, poorly fitted or top-dose-only effect, or another doubt; inactive = no such curve, though single readings can be large; an effect the other way counts as inactive or inconclusive.
SMILES,KB-3-1 tox,MCF10A rereplic,KB-V1 cytotox,SW480 rerep,DRD3 antagonist,D3 ag
CC(C)CCNC(=O)C1CCN(c2nc3ccccc3o2)CC1,?,-6%,13µM*,-3%,5,5
COC1OC(CO)C(OC2OC(C(=O)O)C(OC3OC(COS(=O)(=O)O)C(OC4OC(C(=O)O)C(OC5OC(CO)C(OC6OC(C(=O)O)C(OC7OC(COS(=O)(=O)O)C(OC8OC(C(=O)O)=C[C@H](O)C8OS(=O)(=O)O)C(O)C7NC(C)=O)[C@@H](O)C6O)C(O)C5NC(C)=O)[C@@H](O)C4O)C(O)C3NC(C)=O)[C@@H](O)C2O)C(O)C1NC(C)=O (stereo partly specified),nt,-5%,nt,0%,nt,nt
Cn1c(C2CC(=O)N(Cc3ccccc3)C2)nc2ccccc21 (stereo unspecified),i,0%,i,-3%,12,3
COc1ccc(CNC(=S)Nc2ccc3nc(N4CCN(C)CC4)cc(C)c3c2)cc1,i,?,i,9%,-8,-22
Cc1ccccc1C(=O)Nc1nc(-c2nnn(-c3ccc(C(C)C)cc3)c2C)ns1,i,nt,i,nt,nt,1
CC(C)c1cnc2c(c1SCC(=O)N1CCCCC1)c(=O)n(C)c(=O)n2C,nt,nt,nt,nt,nt,-22
COC(=O)c1[nH]c2cc(OC)ccc2c1NC(=O)CCN1CCSCC1,i,0%,i,-12%,-70*,-2
Cc1ccc(OC(=O)c2cccc([N+](=O)[O-])c2)c(-n2nc3ccccc3n2)c1,i,-2%,i,-53%,15,-8
COc1ccc2c(=O)cc(CO)oc2c1,i,0%,i,5%,0,38*
CC(=O)Nc1ccc2nc(NC(=O)COc3ccccc3C)sc2c1,?,1%,i,2%,4,1
O=C(NCCSCc1c(F)cccc1Cl)c1ccc(CN2CCOCC2)cc1,?,?,16µM*,2%,22,0
COc1ccc(C2=C(C(C)=O)Sc3nnc(-c4ccc(C)cc4)n3N2C(C)=O)cc1OC,nt,nt,nt,nt,nt,-3
S=C(Nc1ccc(Cl)cc1)NC1CCN(Cc2ccccc2)CC1,?,22%,i,?,-60*,-21
C#CCN1C(=O)C(O)(CC(=O)c2ccc(OC)c(OC)c2)c2ccccc21 (stereo unspecified),?,?,18µM*,?,6,11
Cc1nc(CC(=O)Nc2cccc(C)c2C)cs1,nt,nt,nt,nt,nt,3
Cc1cc(C(=O)COc2ccccc2Cl)c(C)n1-c1ccc2c(c1)OCO2,18µM*,?,13µM*,?,12,2
C/C(=N\NC(=S)Nc1cccc(C)c1)c1ccccc1,i,0%,i,-8%[9.22 µM],-52*,-1
Cc1ccc(S(=O)(=O)N2CCOCC2)cc1C(=O)O,i,2%,i,-12%,37,-12
CCSc1nc2c([nH]c3ccccc32)c(=O)n1CC,nt,nt,nt,nt,nt,0
COc1ccc(N2CCN(C(=O)c3cccc(N4C(=O)C5CC=CC(C)C5C4=O)c3)CC2)cc1 (stereo unspecified),i,22%,18µM*,-1%,16,15
Cc1nc(N2CCCC2)c2c(C(=O)N3CCN(c4cc(Cl)ccc4C)CC3)c(C)oc2n1,nt,nt,nt,nt,nt,-6
CC(C)C(=O)N1CCC(c2nc(-c3ccc(S(=O)(=O)N4CCCC4)cc3)no2)CC1,i,1%,12µM*,-5%,23,7
Cc1ccc(-c2csc(NC(=O)CSC3=NCCS3)n2)cc1,i,16%,i,-12%,-17,-1
COc1cccc(-n2nnc3c(=O)n(Cc4ccc(Br)cc4)cnc32)c1,i,22%,i,-4%,16,2
CCn1c2ccccc2c2cc(CN3CCN(S(C)(=O)=O)CC3)ccc21,i,22%,3.3µM*,12%,15,-7
SMILES,KB-3-1 tox,MCF10A rereplic,KB-V1 cytotox,SW480 rerep,DRD3 antagonist,D3 ag
CCc1ccc(/C=N/NC(=O)c2cc(-c3cccc([N+](=O)[O-])c3)n[nH]2)cc1,?,5.2µM*,?,23µM*,?,-12
Cc1sc2ncnc(N3CCN(S(=O)(=O)c4ccc(C(C)(C)C)cc4)CC3)c2c1C,21µM*,?,i,-27%,-16,-6
CC1c2cc3c(cc2CCN1C(=O)c1ccc(Br)cc1)OCCCO3 (stereo unspecified),i,-3%,?,-3%,-10,1
CCOC(=O)N1CCC(NC(=O)c2cc(S(=O)(=O)N3CCC4(CC3)OCCO4)ccc2F)CC1,i,12%,23µM*,1%,18,3
OCCOCCN1CCN(C(c2ccccc2)c2ccc(Cl)cc2)CC1 (stereo unspecified),i,23%,i,-1%,-89*,-86
NS(=O)(=O)c1ccc(N/N=C/C=C/c2ccccc2[N+](=O)[O-])cc1,?,2%,i,-5%,2,5
Cc1nc2nc(NCc3ccc(Br)cc3)[nH]n2c(=O)c1Cc1ccccc1,i,nt,i,nt,nt,-10
C[C@@]12C(=O)Nc3cc(F)ccc3C(=O)N1[C@H]1c3cc(Br)ccc3OC[C@@H]1[C@@H]2c1ccccc1,?,7.3µM*,?,?,-3,4
CC(C)(C)c1cc(C(=O)Nc2cccc3ccccc23)ccn1,i,4%,i,-1%,-1,-4
CCCCN(C)/C=N/c1c(C#N)cnn1-c1ccc(C)cc1,?,?,5.8µM*,4%,15,-1
O=C(Cn1ccc2cc(S(=O)(=O)N3CCCCCC3)ccc21)NCCc1ccccc1Cl,i,nt,i,nt,nt,-11
Cc1c(CCC(=O)NCc2ccc(F)cc2)c(=O)oc2cc(O)ccc12,i,nt,i,nt,nt,-21
Cc1cc(Nc2ccc([N+](=O)[O-])cc2)c2ccccc2n1,i,2.6µM*,i,71%,-22,-12
Cn1c(=O)c2c(SCC(=O)NCc3ccco3)nc(-c3ccccc3)nc2n(C)c1=O,i,nt,i,nt,nt,11
CCC(=O)N1c2ccccc2CC1C(=O)NCCc1ccc(OC)cc1OC (stereo unspecified),i,nt,i,nt,nt,-16
COc1ccc(N2CCN(C(=O)c3cnn(-c4ccc(OC)cc4)c3C3CCN(C(=O)OC(C)(C)C)CC3)CC2)cc1,i,nt,?,nt,nt,5
N#C/C(=C\c1ccc(N2CCOCC2)c([N+](=O)[O-])c1)c1nc2ccccc2[nH]1,?,10%,10µM*,-42%,-17,6
Cc1c(Cl)cccc1NC(=O)C(=O)NCCc1csc(-c2cccc(F)c2)n1,i,nt,i,nt,nt,1
COC(=O)c1ccc(-c2ccc(F)cc2)nc1C,i,-6%,i,29µM*,4,-1
COc1ccccc1-c1nn(-c2ccccc2)cc1C(=O)NCC(c1ccco1)N1CCCC1 (stereo unspecified),i,15%,i,-7%,-12,-16
O=[N+]([O-])c1nn(-c2ccc3c(c2)OCCO3)n(O)c1=NC1CCCCCC1,i,1%,16µM*,3%,-6,20
Cc1cccc(NC(=O)COC(=O)c2cc3ccccc3oc2=O)c1,i,0.65µM*,i,21µM*,6,0

# Screening data (PubChem)
